# Several values for one entry are separate records, joined by “and”; a condition that tells them apart may be missing. Equal values may be shown once. Results filed as inconclusive are left out. A call without a number means that no potency is given here. Unmarked numbers belong to inactive results. Activity calls are given as the source filed them. The call rests on the fitted dose curve; in most records, active means well fitted curve in the direction sought with a large enough effect; inconclusive means small, poorly fitted or top-dose-only effect, or another doubt; inactive means no such curve, though single readings can be large; an effect the other way counts as inactive or inconclusive. Numbered stars: 1 amine (or outer) side, 2 acyl side, 3 side chain; on linkers, the order of the positions; unused ones are H or OH. Square brackets hold non-standard residues; d marks the D form. Peptide text beside a SMILES is read from it. X10 = O=C(C(CC(O)CO)O[*:1])[*:2]; NMeV = CN[CH](C(=O)O)C(C)C; NMeA = CN[CH](C)C(=O)O; βAla = NCCC(=O)O
# Key:
# [1] = biological target: Cellular tumor antigen p53 (Homo sapiens) (UniProt P04637); experiment: Primary qHTS for small molecule compounds that upregulate eGFP-tagged delta133p53alpha (in N-terminal) cells. (AID 2060322); conditions: NCI-H358 eGFP-delta133p53alpha fluorescence, 24 h; activation: hits give high values; further: nearly all actives have a fitted effect of over 75% in size; further: potency means the concentration at half of the fitted maximal effect; on activation: series mostly up to about 56 µM
# Procedure, shortened: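 NCI-H358 cells pre-induced 24 h with 10 ng/ml doxycycline to express N-terminal eGFP-delta133p53alpha, then dosed 24 h at 37C without doxycycline; fixed, Hoechst-stained, GFP intensity by laser scanning cytometry, normalized to DMSO (0%) and 57.5 uM 5-azacytidine (100%).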
# [2] = biological target: Aldehyde dehydrogenase, mitochondrial (Homo sapiens) (UniProt P05091); experiment: qHTS for Inhibitors of the Aldehyde Dehydrogenase Family (ALDH2) Primary screen (AID 2061308); further: nearly all actives have a fitted effect of over 55% in size
# [3] = biological target: Retinaldehyde dehydrogenase 3 (Homo sapiens) (UniProt P47895); experiment: qHTS for Inhibitors of the Aldehyde Dehydrogenase Family (ALDH1A3) Primary screen (AID 2061315)
# Sequence of Cellular tumor antigen p53 (Homo sapiens) (P04637 whole entry, looked up): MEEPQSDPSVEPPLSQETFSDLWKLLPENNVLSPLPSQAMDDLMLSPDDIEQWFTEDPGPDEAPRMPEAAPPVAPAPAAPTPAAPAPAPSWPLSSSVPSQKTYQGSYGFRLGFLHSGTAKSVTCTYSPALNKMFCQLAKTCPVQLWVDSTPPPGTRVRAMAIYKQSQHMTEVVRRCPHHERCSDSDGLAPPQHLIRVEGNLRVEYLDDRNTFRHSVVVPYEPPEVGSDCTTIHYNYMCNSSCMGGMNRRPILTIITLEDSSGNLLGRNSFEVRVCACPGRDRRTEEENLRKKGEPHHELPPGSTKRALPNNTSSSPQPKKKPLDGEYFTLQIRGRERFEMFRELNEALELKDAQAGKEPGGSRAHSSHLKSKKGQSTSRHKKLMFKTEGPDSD
Compound,Potency [1],Potency [2],Potency [3],activation [1],"activity change, negative = inhibition [2]","activity change, negative = inhibition [3]"
COc1ccccc1-c1cc(Nc2cccc(CS(N)(=O)=O)c2)ncn1,8.49 µM (active),inactive,inactive,–,–,–
CC(=O)[C@@H]1C[C@H](C(C)(C)O[C@@H]2O[C@H](CO)[C@@H](O)[C@H](O)[C@H]2O)CC[C@@]2(CO)OC(=O)C[C@@H]12,–,inactive,inactive,-6.11%,–,–
C=C1C(=O)O[C@@H]2C[C@H](C)C3=CC(=O)[C@H](O)[C@@]3(C)C[C@H]12,30.1 µM (active),inactive,inactive,–,–,–
OC(CN1CCN(c2cccc(Cl)c2)CC1)C(c1ccccc1)c1ccccc1 (centres undefined),–,inactive,inactive,-15.1% and 17%,–,–
C[C@@H]1O[C@@H](O[C@H]2[C@H](O[C@H]3[C@H](O[C@H]4CC[C@@]5(C)C(CC[C@]6(C)C5CC=C5[C@@H]7CC(C)(C)C[C@@H](O)[C@]7(C)CC[C@]56C)[C@@]4(C)CO)O[C@H](C(=O)O)[C@@H](O)[C@@H]3O)O[C@H](C(=O)O)[C@H](O)[C@@H]2O)[C@H](O)[C@H](O)[C@H]1O (some centres undefined),–,inactive,inactive,6.87%,–,–
COC(=O)C1(Cc2ccc(O)cc2)OC(=O)C(OC)=C1c1ccc(O)cc1 (centres undefined),–,inactive,inactive,-7.63%,–,–
COc1cc(C(C)=O)c(OC)c2c1OC(C)(C)C=C2,–,inactive,inactive,6.25%,–,–
O=C1NCc2nc3ccccc3c(=O)n2C1Cc1c[nH]c2ccccc12 (centres undefined),–,inactive,inactive,-7.63%,–,–
CCC[C@@H](NC(=O)N1C(=O)C(CC)(CC)[C@@H]1Oc1ccc(C(=O)N2CCN(C)CC2)cc1)c1ccc2c(c1)OCO2,–,inactive,inactive,-10.5%,–,–
C=C1C2CCC3CC2(CC(O)C2(O)C1CC(OC1OC(CO)C(O)C(O)C1O)C2(C)C)CC3(C)O (centres undefined),–,inactive,inactive,19.6%,–,–
C=C1CC[C@H]2[C@@](C)(CCC[C@@]2(C)C(=O)O)[C@@H]1CCC(C)CCO (some centres undefined),–,inactive,inactive,9.16%,–,–
CC1CC(=O)C2=C(C1)C1OC1C1(O)C2C(=O)c2cccc(O)c2C1O (centres undefined),–,inactive,inactive,4.58%,–,–
CCC(C)C1NC(=O)C2CCCN2C(=O)C(CC(O)CO)OC(=O)CCNC(=O)C(C)N(C)C(=O)C(C(C)C)N(C)C1=O (centres undefined) (cyclo([X10]PI[NMeV][NMeA][βAla]); configuration not given here),–,inactive,inactive,-16%,–,–
Cc1cc(C(=O)N2Cc3cnn(C)c3Nc3ccccc32)ccc1CNC(=O)N1CCN(Cc2cc(O)cc(O)c2)CC1,–,inactive,inactive,-7.16%,–,–
CC(=O)OC1C(O)CC(O[C@@H]2O[C@H](CO)[C@@H](O)[C@H](O)[C@H]2O)C2CCC3C(=O)OC(c4ccoc4)CC3(C)C21 (some centres undefined),–,inactive,inactive,3.05%,–,–
CC(=O)O[C@@H]1C[C@@]2(C)C(CC[C@]3(C)C2CC=C2C4CC(C)(C)CC[C@]4(C(=O)O)CC[C@]23C)C(C)(C)[C@H]1O (some centres undefined),–,inactive,inactive,13.4%,–,–
C=C1CCC2C(C)(C)C(O)CCC2(C)C1CCC(C)CCO (centres undefined),–,inactive,inactive,6.25%,–,–
OCCc1ccc(O[C@@H]2O[C@H](CO)[C@@H](O)[C@H](O)[C@H]2O)cc1,–,inactive,inactive,-7.14%,–,–
OC[C@@]1(O)CO[C@H](OC[C@H]2O[C@@H](OCCc3ccccc3)[C@H](O)[C@@H](O)[C@@H]2O)[C@@H]1O,–,inactive,inactive,-10.7%,–,–
CC1(C)CC2C3=CCC4C5(C)CCC(OC6OC(CO)C(O)C(OC7OC(CO)C(O)C(OC8OC(CO)C(O)C(OC9OC(COC%10OC(CO)C(O)C(O)C%10O)C(O)C(O)C9O)C8O)C7O)C6O)C(C)(C)C5CCC4(C)C3(C)CCC2(C(=O)O)CC1O (centres undefined),–,–,–,-24.4%,8.77% [at 11.2 µM],1.03% [at 11.2 µM]
O=c1[nH]c2ccc(C#CCN3CCC(Cc4ccccc4)CC3)cc2[nH]1,–,inactive,inactive,-3.57%,–,–
CC1=C(C)C(=O)OC(C(C)C2CCC3C4CC=C5CC(OC6OC(COC7OC(CO)C(O)C(O)C7O)C(O)C(O)C6O)CC(O)C5(C)C4CCC23C)C1 (centres undefined),–,inactive,inactive,9.16%,–,–
CC(C)(O)C1CC(=O)C2(C)C(CCC3(C)C(c4ccoc4)OC(=O)C4OC432)C12CCC(=O)OC2 (centres undefined),–,inactive,inactive,-3.57%,–,–

# From PubChem BioAssay (NCATS)
